# High-throughput results: PubChem, National Center for Advancing Translational Sciences (NCATS)
# Cycloheximide cs – affects cycloheximide protein synthesis inhibition readout, counter-screen | cell reporter, cycloheximide protein synthesis inhibition counterscreen | max response, % | 300,000 tested, 12% active; in the data active means max response mostly above about 13%, no sharp cut-off; inactive means mostly below about 14%; further: read at 38.3 µM for the half of the compounds with a filed dose; 0% is about no effect
# SARS PLP yeast – inhibitors of SARS-CoV papain-like protease in yeast; S. cerevisiae expressing SARS-CoV PLpro, growth rescue; 330,000 tested, 0.19% active; Potency, µM (doses to about 32.9 µM), inactives show at the top dose activity, positive = growth rescue, hits mostly activators; calls by dose curve; further: potency means the concentration at half of the fitted maximal effect; 0% is about no effect; nearly all actives have a fitted effect of over 55% in size
# AMA1-RON2 inh – inhibitors of Plasmodium falciparum AMA1-RON2 interaction; Potency, µM (highest dose often 58.2 µM), without a hit: at the highest dose activity change, negative = inhibition, most hits filed as inhibitors; AID 720542; AlphaScreen AMA1-biotinylated RON2 peptide binding; 360,000 tested, 0.2% active;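 further: potency means the concentration at half of the fitted maximal effect; 0% = vehicle wells and -100% = peptide control; nearly all actives have a fitted effect of over 45% in size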
#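 AMA1 (3D7) with his tag at 25 nM final met compounds first, then biotinylated RON2 peptide at 25 nM; detection used donor plus acceptor beads, 10 µg/mL apiece, read by AlphaScreen after 30 min at room temperature.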
# Pf growth 48h – P. falciparum growth inhibition at 48 hours (one generation); P. falciparum luciferase growth in erythrocytes, 48 h; Potency, µM (highest dose often 28.7 µM), for the others: at the highest dose activity change, negative = inhibition, usual class: inhibitors; AID 504832; 310,000 tested, 5.9% active; further: potency means the concentration at half of the fitted maximal effect; on the % scale 0 is the no-effect control and ±100 the full control effect
#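 Cell-based growth assay: transgenic P. falciparum expressing firefly luciferase, cultured in red cells within RPMI 1640 containing 0.5% w/v Albumax, 24 mM bicarbonate and gentamycin. A drop in luciferase activity indicates inhibition.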
# Pf growth 96h – P. falciparum growth inhibition at 96 hours. 320,000 tested, 6.9% active. P. falciparum luciferase reporter growth, 96 h. Potency, µM (titrated, usually from 28.7 µM), for the others: at the highest dose activity change, negative = inhibition, hits mostly inhibitors; further: potency means the concentration at half of the fitted maximal effect; on the % scale 0 is the no-effect control and ±100 the full control effect
#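 Delayed-death screen, second-generation endpoint: infected erythrocytes, 2% hematocrit, 0.05% parasitemia final; 96 hours at 37 C, 5% CO2; luciferase detection reagent; luminescence decrease equals reduced growth.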
# Shiga toxin inh – Shiga toxin inhibition; inhibition, % at 38.7 µM; AID 2315; Vero cells, Shiga toxin protein synthesis inhibition reporter; 290,000 tested, 9.2% active; in the data active means inhibition mostly above about 28%, no sharp cut-off; inactive means mostly below about 43%; further: 0% is about no effect
# Starred values were filed as active, the others as inactive; u = inconclusive; x = no result given; [ ] = dose if it differs, or a comment. Sampled rows, rich in hits. Any-hit rate of the full collection: about 19%. Unless noted, the call rests on the fitted dose curve; in most records, active means well fitted curve in the direction sought with a large enough effect; inconclusive means small, poorly fitted or top-dose-only effect, or another doubt; inactive means no such curve, though single readings can be large; an effect the other way counts as inactive or inconclusive.
SMILES,Cycloheximide cs,SARS PLP yeast,AMA1-RON2 inh,Pf growth 48h,Pf growth 96h,Shiga toxin inh
CCCCCCC1CC(CSc2ncn[nH]2)OC1=O (stereo not drawn),10.2,-3.8%,38.7%,u,x,14.3
COc1ccc(OCC(=O)N2CCN(C(=O)c3ccc(F)cc3)CC2)cc1,-0.9,0.1%,15.4%,-0.7%,-0.5%,11.6
N#CCn1cnc2sc(-c3ccccc3)cc2c1=O,26.8*,-1.6%,15.2%,15.7%,-0.1%,58.2
Cc1nnc(NCC=Cc2ccccc2)s1,x,x,3.6%,x,x,x
O=C(O)c1ccccc1Nc1ccc([N+](=O)[O-])c2nonc12,-3.2,-1.6%,5.9%,x,132.8%,-6.2
CSc1ncccc1C(=O)OCc1ccc(COC(=O)c2cccnc2SC)cc1,-5.8,3.3%,x,x,-1.2%,-4.8
Cc1ccc(S(=O)(=O)CC(=O)NCc2ccc(Cl)cc2)cc1,x,-3.7%,-9.8%[11.6 µM],6.8%,0.9%,x
N#CC(C#N)=C(N)Nc1cccc(Cl)c1,1.5,0.8%,-10.2%,-5.3%,-0.3%,7.1
Cc1ccc(C)n1-n1c(C)nc2sc(-c3ccccc3)cc2c1=O,44.9*,-17.6%,-26.4%,u,5.6%,73.1*
O=C(Nc1ccc2c(c1)CCC2)c1cccc(S(=O)(=O)N2CCN(c3ccccc3)CC2)c1,-0.7,-1.9%,14.9%,x,u,-1.9
Cc1noc(C)c1COc1ccc(C(=O)OCC(=O)c2ccc3c(c2)OCCO3)cc1,12.1,1.4%,-20.8%,-5.5%,-51.6%,1.6
Cc1cc(-c2ccncc2)n2ncc(-c3ccccc3)c2n1,x,x,-22.8%,x,x,x
O=C1CN(C(=O)CNC(=O)c2ccccc2Cl)c2ccccc2N1,1.7,0.8%,2.5%,-5.0%,6.2%,-7.8
Cc1ccc(N)cc1N,x,-2.0%,-2.5%,19.1%,u,x
CCOC(=O)c1c(NC(=O)C2CC2)sc2c1CC(C)(C)OC2,-2.9,-1.2%,1.4%,11.7µM*,-4.1%,15.2
O=C(CCc1ccccc1)NNC(=O)Nc1cccc(Cl)c1,16.8*,-2.4%,97.5%,-9.0%,-10.8%,36.5
Oc1ccc(C=Nc2ccc(N3CCOCC3)cc2)c(O)c1,-6.3,2.9%,23.3%,-29.9%,x,-4.4
O=c1n(Cc2ccccc2)c(O)c2n1Cc1ccccc1N=C2c1ccccc1,x,x,0.1%,x,x,x
Cc1ccc(NC(=O)CCN2CCN(C/C=C/c3ccccc3)CC2)cc1C,2.5,-7.9%,-14.0%,6.57µM*,89.2%,-14.9
O=C(Nc1ccc2c(c1)CCC2)c1ccccc1F,62.8*,-37.8%,5.8%,205.6%,238.0%,96.8*
COCCn1nnnc1C(c1ccc(C(F)(F)F)cc1)N1CCOCC1 (stereo not drawn),-4.0,-6.2%,-13.3%,-12.3%,62.8%,14.9
O=C(NC1CC1)c1ccc(N2CCCCC2)c([N+](=O)[O-])c1,16.5*,-6.1%,0.0%,8.28µM*,2.62µM*,78.8*
CCOC(=O)N1CCN(C(=O)c2ccc(Oc3ccc([N+](=O)[O-])cc3)cc2)CC1,-1.9,0.3%,-2.6%,u,43.9%[5.75 µM],4.0
Oc1ccccc1-[n+]1c(-c2ccccc2)cc(-c2ccccc2)cc1-c1ccccc1,x,3.3%,-10.3%,1.47µM*,1.47µM*,x
O=C(O)c1cccc(NC(=S)N/N=C/c2ccccc2OCc2ccc(Br)cc2)c1,15.9*,4.2%,17.4%,10.6%,u,69.0
SMILES,Cycloheximide cs,SARS PLP yeast,AMA1-RON2 inh,Pf growth 48h,Pf growth 96h,Shiga toxin inh
Nc1nc2ccccc2nc1N,13.9*,2.1%,9.8%,31.8%,32.5%,27.7*
CCOC(=O)CSc1nc2c(sc3ccc([N+](=O)[O-])cc32)c(=O)n1Cc1ccco1,31.6*,13.5%,8.7%,6.57µM*,32.7%,42.6*
COc1ccc(CCN2C(=S)N(c3ccc(Cl)cc3)C(=O)C2CC(N)=O)cc1OC (stereo not drawn),-2.4,-0.2%,-8.4%,10.4µM*,11.7µM*,-6.6
CC(C)(C)NC(=O)C(c1ccncc1)N(C(=O)c1csnn1)c1cccc2ccccc12 (stereo not drawn),5.4,-0.9%,1.2%,-27.6%,u,7.3
CN1/C(=C\C=C\C2=[N+](C)c3ccc4ccccc4c3C2(C)C)C(C)(C)c2ccccc21,-8.9,-31.2%,x,1.31µM*,0.329µM*,-62.2
Cc1ccc2oc3c(c(=O)c2c1)C(c1cccc(Br)c1)N(Cc1ccco1)C3=O (stereo not drawn),-3.9,1.1%,4.9%,-24.8%,13.1µM*,-10.6
COCCCNC(=S)N1CCN(C(c2ccccc2)c2ccccc2)CC1,-3.0,13.8%,-20.5%,13.1µM*,-7.6%,-2.1
O=C(N[C@@H]1CCC(=O)N(CC[C@H](Oc2ccccc2)c2ccccc2)CC1)OCc1ccccc1,1.9,-6.1%,1.9%,0.415µM*,10.4µM*,14.3
c1ccc2nc3ccccc3nc2c1,7.1,-23.2%,0.0%,-3.8%,-7.8%,44.5
O=C(COC(=O)c1ccccc1O)Nc1cccc(S(=O)(=O)N2CCCC2)c1,x,1.5%,1.3%,u,u,x
CSc1ccccc1NC(=O)c1cccc(S(=O)(=O)N2CCN(C)CC2)c1,37.0*,-1.7%,-15.3%,29.2%,u,32.5*
COc1ccc(Cl)cc1NC(=O)CN(C)C(=O)/C=C/c1ccco1,x,-2.3%,-4.1%,x,x,x
CCN(CC)c1ccc(NC(=O)CN2C(=O)CC(C)(C)S(=O)(=O)c3ccccc32)c(C)c1,0.5,-0.3%,6.8%,u,8.28µM*,9.6
Cc1cc2c(N=NC(=O)C3CC3c3ccccc3)c(O)[nH]c2cc1Br (stereo not drawn),1.5,16.7%,3.8%,-0.2%,u,-15.0
O=[N+]([O-])c1cc([N+](=O)[O-])c2nonc2c1Nc1ccccc1O,15.9*,-8.8%,-8.8%,u,2.33µM*,72.6*
CC(C)CCNC(=O)c1c(N)n(Cc2ccc3c(c2)OCO3)c2nc3ccccc3nc12,-1.9,-3.8%,2.7%,x,11.7µM*,-9.9
Cc1nc2ccc(Cc3ccc4nc(C)[nH]c4c3)cc2[nH]1,-1.8,9.0%,2.9%,u,10.4µM*,0.9
O=C(/C=C/c1ccc(OC(F)F)cc1)Nc1cccc(S(=O)(=O)N2CCOCC2)c1,24.5*,1.0%,1.6%,-13.3%,u,41.3*
COc1ccc2cc(C(=O)C3CCCN(Cc4cccc(C)n4)C3)ccc2c1 (stereo not drawn),-2.9,0.7%,-26.2%,0.657µM*,u,6.1
Cc1ccc(NC(=O)C2CCCN(C(=O)Nc3ccc(F)cc3)C2)cc1 (stereo not drawn),10.1,-18.1%,0.0%,3.3%,14.3%,-3.4
